One may read the inhibition as the change of the read-out against control, counted positive when it falls.

Molecules are shown by their SMILES. Hit rate of the full screen: of about 330,000 compounds, about 1,900 (0.58%) were called active. About 4% were inconclusive and are not listed. A selection follows. Results with a measured potency or affinity are listed apart. Values without a mark were called inactive. Cut-off read from the data, not from the text of the source: inconclusive = inhibition above about 70% without an active follow-up result; inactive = below that. Where a SMILES comes first, the peptide text is derived from it. [ ]: non-standard residue; d: D form. The star is where a group is joined. ξ: configuration not given here. Cbz = O=C(OCc1ccccc1)*; ξS = NC(CO)C(=O)O

This experiment is described as follows: M. tuberculosis growth inhibition, HTS (AID 449762).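 Note: bacterial growth assessed after seven days of incubation.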 The settings on record: M. tuberculosis H37Rv growth inhibition, 7H9 media; at 25 µM; active compounds read high.
Consider `CCOc1ccc(S(=O)(=O)NCCC(=O)N2CCC(Cc3ccccc3)CC2)cc1`, for which the inhibition was 44.3%.

Turning to `CCN(CC)S(=O)(=O)c1ccc(N2CCN(CCO)CC2)nc1`, the inhibition was -5.66%.

For the compound `Cc1nc2ccc(NC(=O)c3cc([N+](=O)[O-])cc([N+](=O)[O-])c3Cl)cc2s1`, the inhibition was 38.8%.

Take `Cc1nc2ccc(NC(=O)c3ccc([N+](=O)[O-])cc3)cc2s1`: the inhibition is 3.43%.

Consider `COc1ccc(S(=O)(=O)N2CCN(CC(=O)Nc3ccccc3Cl)CC2)cc1`, for which the inhibition is -4.47%.

With `CN(C)C1(CNC(=O)c2ccc(NS(=O)(=O)c3ccc(Cl)c(Cl)c3)cc2)CCCCC1`, the inhibition was -3.67%.

For the compound `CN(C)C1(CNC(=O)Nc2ccccc2)CCCCC1`, the inhibition is 3.43%.

For `CCc1cc2c(=O)n(CC(=O)NCCc3ccc(OC)c(OC)c3)cnc2s1`, the inhibition is -7.38%.

Take `CCN(CC)C(=O)CN(c1cccc(Br)c1)S(C)(=O)=O`: the inhibition was -7.74%.

`COC(C/C=C/[C@H](O)[C@@H](C)OCc1ccccc1)OC`: the inhibition was -3.21%.

`O=C(C1=C[C@H](c2csc3ccccc23)C[C@H](OCc2ccc(CO)cc2)O1)N1CCN(Cc2ccc3c(c2)OCO3)CC1`: the inhibition was 21.8%.

`O=C(C1=C[C@H](c2csc3ccccc23)C[C@H](OCCCCO)O1)N1CCN(Cc2ccc3c(c2)OCO3)CC1`: the inhibition was 59.9%.

For `Cc1ccc(/C=C/C(=O)O)cc1S(=O)(=O)N1CCc2ccccc21`, the inhibition is -1.47%.

For `C/C(=N\NC(=O)c1sccc1C)c1cccnc1`, the inhibition is -1.12%.

In the case of `CCN1CC(CN(C)Cc2nc(COc3ccccc3)no2)CC1=O` (stereo not drawn), the inhibition is 2.85%.

Turning to `C[C@H](NCCc1ccc(O)cc1)[C@H](O)c1ccc(O)cc1`, the inhibition is 1.5%.

Turning to `C[C@@H](NCCc1ccc(O)cc1)[C@@H](O)c1ccc(O)cc1`, the inhibition is -1.64%.

With `CCCCNC(=O)c1c(CSc2ccc(Cl)cc2)noc1C(=O)NCc1ccccc1`, the inhibition is 8.53%.

Consider `CC(C)(C)c1[nH]nc2c1C(Cc1ccccc1)C(C#N)=C(N)O2` (stereo not drawn), for which the inhibition is -0.95%.

For `COc1ccccc1Nc1ccc(C(=O)NC2CCCCC2)cn1`, the inhibition is -2.47%.

As to `C/C(=N\NC(=O)COc1ccc(C)cc1[N+](=O)[O-])c1cccs1`, the inhibition was 2.03%.

Take `C/C(CC(=O)NC(C)(C)C)=N\NC(=O)COc1ccc(C)cc1Br`: the inhibition was 2.95%.

Take `Cc1ccsc1C(=O)OCC(=O)NCc1ccccc1`: the inhibition was -4.47%.

Turning to `COc1cccc(/C=C2\SC(=S)N(CCCC(=O)NC3=NCCS3)C2=O)c1`, the inhibition is 2.44%.

Turning to `Cc1cc(C=C2C(=O)N(C)C(=S)N(C)C2=O)c(C)n1C1CCCC1`, the inhibition was 64.7%.

As for `Cc1cc(C=C2C(=O)N(C)C(=S)N(C)C2=O)c(C)n1C1CCCCC1`, the inhibition is -5.32%.

On to `CCOC(=O)C1CCN(S(=O)(=O)c2ccc(-c3cc(C(F)(F)F)n(C)n3)s2)CC1`, for which the inhibition is -4.16%.

For the compound `Cc1cnc(C(=O)Nc2cccc3ncccc23)cn1`, the inhibition is -2.6%.

With `Cc1c(C)c(C)c(CO/N=C/c2cccs2)c(C)c1C`, the inhibition is -0.39%.

Consider `COc1cc(NC(C)CCCN)c2ncccc2c1Oc1ccccc1` (stereo not drawn), for which the inhibition was -3.95%.

Consider `COc1cc(NCCCCCCCN)c2ncccc2c1`, for which the inhibition was 7.02%.

In the case of `CCCCC(=O)Nc1cccc(-c2nn3c(C)nnc3s2)c1`, the inhibition was 8.49%.

Regarding `Cc1cc(/C=C2/C(=O)NN(c3ccccc3)C2=O)c(C)n1-c1ccc(O)cc1`, the inhibition is 5.28%.

Regarding `O=C1NN(c2cccc(Br)c2)C(=O)/C1=C\c1ccc(O)cc1`, the inhibition is 1.89%.

Take `CN(CC1COc2ccccc2O1)C(=S)NC1CCCCC1` (stereo not drawn): the inhibition is -4.56%.

As to `COc1cc(/C=N\NC(=O)c2ccc(Cn3nc([N+](=O)[O-])c(Cl)c3C)o2)ccc1O`, the inhibition was -5.71%.

For the compound `Cc1nn(Cc2ccc(C(=O)NN)o2)c(C)c1Cl`, the inhibition was -6.65%.

Turning to `Cc1ccc(CNC(=O)c2ccc(Cn3nc(C)c(Cl)c3C)o2)cc1`, the inhibition is -10.1%.

`Cc1c(Cl)c([N+](=O)[O-])nn1Cc1ccc(C(=O)N/N=C\c2ccccn2)o1`: the inhibition is 0.01%.

With `COc1ccc(NC(=O)C(C)N(C)Cc2ccc3ccccc3c2)cc1` (stereo not drawn), the inhibition is 0.65%.

In the case of `NC(N)=NCCCC(NC(=O)c1ccccc1)C(=O)Nc1ccc2ccccc2c1` (stereo not drawn), the inhibition is 69.1%.

Take `O=C(CSc1ccc2nnc(-c3ccc(F)cc3)n2n1)NCc1ccco1`: the inhibition was -4.01%.

`CC1(C)C([N+](=O)[O-])C(c2ccc(Cl)cc2)NC(c2ccc(Cl)cc2)C1[N+](=O)[O-]` (stereo not drawn): the inhibition is 61.2%.

Take `CCOc1ccc(NC(=O)CSc2ccc3nnc(-c4cccnc4)n3n2)cc1`: the inhibition was -11.5%.

For `CCN(CC)C(=S)Nc1ccc(Cl)c(Cl)c1`, the inhibition was 7.74%.

Regarding `O=C(Cc1ccccc1)NNC(=O)Nc1ccc(Cl)c(Cl)c1`, the inhibition was 9.99%.

`Cc1ccc2nc(CSc3nnc(-c4ccncc4)n3C)cc(=O)n2c1`: the inhibition was -4.97%.

For `CCc1nc(SCc2nnc(-c3ccc(C)cc3)o2)c2c(C)c(C)sc2n1`, the inhibition is -15.8%.

For `O=C1NCC(c2ccccc2)C1C(=O)N/N=C/c1ccc(Cl)s1` (stereo not drawn), the inhibition is -0.33%.

Turning to `O=C1NCC(c2ccccc2)C1C(=O)N/N=C\c1ccc(-c2cccc(Cl)c2Cl)o1` (stereo not drawn), the inhibition was 24.5%.

Regarding `COCCNC(=O)C1CC2Cn3c(nc4cc(Cl)c(Cl)cc43)C2N1C` (stereo not drawn), the inhibition is 2.07%.

Turning to `O=C(NCC1CCCO1)c1cc([N+](=O)[O-])ccc1N1CCC(Cc2ccccc2)CC1` (stereo not drawn), the inhibition was 32.2%.

Take `CCOC(=O)CNC(=O)C(CO)NC(=O)OCc1ccccc1` (stereo not drawn) (Cbz-[ξS]-Gly-OEt): the inhibition is 5.25%.

As to `CCNC(=O)C(Cc1ccccc1)NC(=O)OCc1ccccc1` (stereo not drawn), the inhibition is -4.3%.

Consider `COc1cc(OC)cc(C(=O)N[C@H](C(=O)Nc2ccc(NC(C)=O)cc2)C(C)C)c1`, for which the inhibition is -0.98%.

As for `O=c1c(Cc2ccccc2)c(O)ccn1Cc1ccc2c(c1)OCO2`, the inhibition is 3.04%.

Take `O=C(Nc1cc(=O)[nH]c2nc(-c3ccccc3)nn12)c1ccc(Cl)cc1`: the inhibition was -2.49%.

With `O=C(Nc1cc(=O)[nH]c2ncnn12)c1ccco1`, the inhibition was -17.4%.

For the origin of these results see PubChem BioAssay AID449762 (Southern Research Specialized Biocontainment Screening …, 2010).
